Rows were chosen to be rich in hits. Some 19% of all compounds tested hit in one or more screens of this group.
DT40 TDP1 no CPT = qHTS for Inhibitors of human tyrosyl-DNA phosphodiesterase 1 (TDP1): qHTS in cells in absence of CPT; DT40 Tdp1-/- hTDP1 cells, no CPT, ATP luminescence, 48 h; Potency, µM (top dose mostly 46.2 µM), for inactives: at the highest dose activity change, negative = growth inhibition, usual class: inhibitors; 420,000 tested, 15% active; AID 686978, 2013; also: potency is read from the fitted curve at half-maximal effect; nearly all actives have a fitted effect of over 55% in size
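Camptothecin absent (DMSO only). Human TDP1-complemented DT40 knockout cells, 400 cells/well, 37 °C for minimum 48 hr; ATP measured via CellTiter-Glo, 30 min dark incubation, luminescence.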
DT40 TDP1 CPT = growth inhibition of DT40 Tdp1-/-;hTDP1 cells with camptothecin (screen for TDP1 inhibitors); chicken DT40 Tdp1-/-;hTDP1 cells + 20 nM CPT, ATP luminescence, 48 h; Potency, µM (doses to about 46.2 µM), inactives show at the top dose activity change, negative = growth inhibition, actives largely listed as inhibitors; 420,000 tested, 12% active; AID 686979; also: potency is read from the fitted curve at half-maximal effect; nearly all actives have a fitted effect of over 55% in size
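Cell growth measured by CellTiter-Glo luminescence after a minimum 48 h, 37 C compound exposure with 20 nM CPT in Tdp1-knockout DT40 cells stably expressing hTDP1, seeded 400/well; qHTS titration format.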
HT1080 IDH1KD tx = toxicity to HT-1080 IDH1 knockdown cells (counter line) | Potency, µM (top dose mostly 46.1 µM), inactives show at the highest dose activity, negative = toxicity, usual class: cytotoxic | HT-1080 IDH1 knockdown viability, ATP luminescence, 48 h | 360,000 tested, 2% active;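 also: potency is read from the fitted curve at half-maximal effect; 0% = DMSO wells and -100% = cell-free medium wells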
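IDH1KD HT-1080 cells, 750/well, RPMI + 5% FBS; compound pinned after 2 h settling; 48 h, 37 °C; CellTiter-Glo luminescence; % activity normalised to DMSO and no-cell wells; curves fitted, classed by r2 and efficacy.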
ELG1 repair inh = inhibitors of ELG1-dependent DNA repair in HEK293T cells; HEK293T ELG1-luciferase reporter, luminescence, 16 h; DNA damage induced by 5-fluorouridine; Potency, µM (series often up to 46.1 µM), without a hit: at the highest dose activity change, negative = inhibition, hits mostly inhibitors; AID 504467; 330,000 tested, 2.3% active; also: potency is read from the fitted curve at half-maximal effect; nearly all actives have a fitted effect of over 55% in size
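DMSO vehicle served as the neutral condition. Each well held 2,000 cells given 5-fluorouridine plus compound; after 16 hr at 37 °C/5% CO2, ONE-Glo was added and luciferase measured 30 min later.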
IL-1B inflam inh = inhibitors of inflammasome signaling (IL-1 beta secretion). activity change, % at 57.5 µM. 360,000 tested, 4.7% active. THP-1 LPS/ATP IL-1B secretion, AlphaLISA, 16 h; hits give low values; in the data active = activity change below about -50%; inconclusive = mostly about -30% to -49%
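THP-1 cells pretreated 1 hr with compounds (up to 57.5 uM final), then stimulated with LPS (250 ng/mL final) plus ATP (1.25 mM final); secreted IL-1B measured by AlphaLISA after 16 hr, decreased signal indicating inhibition.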
HT1080NT lethal = kills 2HG-producing HT-1080-NT fibrosarcoma cells; HT-1080-NT fibrosarcoma viability, CellTiter-Glo ATP luminescence, 48 h; Potency, µM (highest dose often 46.1 µM), without a hit: at the highest dose activity, negative = less viability, most hits filed as cytotoxic; 360,000 tested, 1.6% active; AID 686970;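 also: NT is the 2HG producing partner of a matched IDH1 knockdown line; potency is read from the fitted curve at half-maximal effect; 0% = DMSO-treated cells and -100% = media-only wells without cells; nearly all actives have a fitted effect of over 55% in size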
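Toxicity toward the 2HG-producing NT line was scored as %Activity, normalised to DMSO and no-cell wells, from CellTiter-Glo luminescence after 48 hours' treatment.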
An asterisk follows results filed as active; ? = inconclusive; . = no result given; [ ] = dose if it differs, or a comment. Unless noted, calls follow the shape of the dose curve; as a rule, active = well fitted curve in the direction sought with a large enough effect; inconclusive = small, poorly fitted or top-dose-only effect, or another doubt; inactive = no such curve, though single readings can be large; an effect the other way counts as inactive or inconclusive. Unless noted, % is scaled to controls: 0 for no effect and ±100 for the full control effect.

SMILES	DT40 TDP1 no CPT	DT40 TDP1 CPT	HT1080 IDH1KD tx	ELG1 repair inh	IL-1B inflam inh	HT1080NT lethal
Cc1ccc(S(=O)(=O)N(C)C[C@@H]2Oc3ccc(NC(=O)CCC(F)(F)F)cc3CC(=O)N([C@@H](C)CO)C[C@@H]2C)cc1	5.8µM*	4.1µM*	4.6µM*	0%	46	2.1µM*
CCCCCCOc1ccc(C(=O)O)cc1	14%	13%	-1%	?	4	4%
COc1cccc(NC(=O)C2CCN(S(=O)(=O)c3c(C)noc3/C=C/c3cccs3)CC2)c1	13µM*	?	.	.	.	.
CCN1C(=O)[C@@H]2[C@@H](c3ccc(-c4ccc(F)cc4)c(OC)c3)N3CCC[C@@]3(C(=O)OC)[C@@H]2C1=O	?	23µM*	2%	-13%	-7	-7%
COc1ccc(C=CC(=O)c2ccc([N+](=O)[O-])cc2)cc1	-27%	-7%	-20%	.	0	12%
COc1cccc(NC(=O)c2cc(-c3cccnc3)nc3c(Cl)cccc23)c1	?	?	?	?	-7	-24%
C/C=C/c1ccc2c(c1)O[C@H](CN(C)CC1CCOCC1)[C@@H](C)CN([C@H](C)CO)S2(=O)=O	18µM*	23µM*	3%	.	19	-1%
COc1ccc(CCNC(=O)c2cc3c(=O)n4ccccc4nc3n(CCN3CCOCC3)c2=N)cc1	2.6µM*	3.7µM*	-8%	?	-9	-15%
Cn1cc(CC(=O)N2CCN(c3ccc(Cl)cc3)CC2)c2ccccc21	13µM*	?	?	-2%	-15	-24%
COc1ccc2c(c1)CCCN2C(N)=O	-3%	-4%	12%	6%	-10	2%
c1ccc(-c2ccccc2OCCCCN2CCCCCC2)cc1	?	18µM*	-8%	?	-22	-2%
COC(=O)CC1[C@@]2(C)C[C@@]34OC5(C)OC6(CC[C@@]7(C)C(c8ccoc8)OC(=O)C(C(C)=O)C7[C@]6(O5)C(O)[C@@]3(O)C2O)[C@]14C (some centres undefined)	2%	-10%	.	.	.	.
Cn1c(=O)[nH]c(=O)c2c1nc(CN1CCN(c3cccc(Cl)c3)CC1)n2CCN1CCOCC1	?	4%	4%	-11%	-13	3%
O=C(CN1C(=O)COc2ccc(S(=O)(=O)N3CCOCC3)cc21)NCc1ccc(F)cc1	-15%	-15%	.	.	.	.
Cc1ccc(C(=O)Nc2cccc(C(F)(F)F)c2)cc1NC(=O)c1csc(-c2ccncc2)n1	4.1µM*	6.5µM*	-19%	?	26	-11%
Cc1c(C(=O)N2CCOCC2)sc(NC(=O)CCl)c1C#N	12µM*	13µM*	12µM*	?	-22	13µM*
CC(C)Oc1ccc(CNC(=O)C2=Cc3ccccc3OC2)cc1	?	21µM*	.	.	.	.
C#CCOCCOCCOCCNc1nc(N2CCN(C(=O)CCCCCCCCCCNC(=O)Cn3cc(CCCCCN)nn3)CC2)nc(N2CCN(C(=O)CCCCCCCCCCNC(=O)[C@H]([C@@H](C)CC)n3cc(CCCCCN)nn3)CC2)n1	?	23µM*	?	?	-106*	?
CCN(CC)c1ccc(C2C(C(=O)Nc3ccccc3C)=C(C)Nc3ncnn32)cc1 (centres undefined)	-24%	0%	.	.	.	.
N#Cc1cccc(S(=O)(=O)NCCOc2ccccc2F)c1	-14%	-6%	-6%	9%	2	0%

Screens as filed in PubChem.
